The panel holds about 83,000 compounds, 20% with a hit somewhere; the sample as a whole holds those more often.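 The test compound was applied at a single concentration to cells in 96-well plates for 48 hours, and percent growth was recorded.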 Values without a mark were called inactive. Calls of active or inactive are those of the source. Rule for the calls: active = growth percent below 10; inactive = the rest.
Legend:
Assay in all cases: NCI-60 one-dose screen, 48 h (100 = growth as untreated, 0 = no growth, -100 = all killed)
Details in all cases: 10 µM unless noted
MOLT-4 leukemia = system: MOLT-4 leukemia
SR leukemia = system: SR leukemia
RPMI-8226 leukemia = system: RPMI-8226 leukemia
OVCAR-8 ovarian = system: OVCAR-8 ovarian
OVCAR-5 ovarian = system: OVCAR-5 ovarian
OVCAR-4 ovarian = system: OVCAR-4 ovarian
SK-OV-3 ovarian = system: SK-OV-3 ovarian
IGROV1 ovarian = system: IGROV1 ovarian
OVCAR-3 ovarian = system: OVCAR-3 ovarian
HS 578T breast = system: HS 578T breast

Row | Structure (SMILES) | growth (MOLT-4 leukemia) | growth (SR leukemia) | growth (RPMI-8226 leukemia) | growth (OVCAR-8 ovarian) | growth (OVCAR-5 ovarian) | growth (OVCAR-4 ovarian) | growth (SK-OV-3 ovarian) | growth (IGROV1 ovarian) | growth (OVCAR-3 ovarian) | growth (HS 578T breast)
1 | COC(=O)[C@@]1(O)C[C@H]2O[C@]1(C)n1c3ccccc3c3c4c(c5c6ccccc6n2c5c31)C(=O)NC4 | -31% (active) | -18.3% (active) | -39.6% (active) | -43.6% (active) | -11.6% (active) | -51% (active) | -33.8% (active) | -30.4% (active) | -19.2% (active) | 
2 | CCC1CN1CCCCN1CC1CC (configuration not stated) | 108% | 104% | 102% | 101% | 102% | 102% | 110% | 102% | 107% | 
3 | C[C@]12C[C@@H](CO)[C@H](O)C[C@@H]1CC[C@@H]1[C@@H]2CC[C@]2(C)[C@@H](O)CC[C@@H]12 | 85.8% | 79.4% | 91.9% | 96.8% | 104% | 105% | 106% | 105% | 101% | 
4 | N#CCCNc1ccccc1 | 79.3% | 77.1% | 95.2% | 114% | 104% | 105% | 121% | 119% | 106% | 
5 | ClCCN(CCCl)Cc1ccc(Nc2ccnc3cc(Cl)ccc23)cc1 | -33.5% (active) | -15.9% (active) | 0.54% (active) | 37.9% | 74.1% | 48.2% | 53.5% | 55.4% | 39.7% | 
6 | O=[N+]([O-])c1c(Br)sc(Br)c1[N+](=O)[O-] | -3.6% (active) | -5.81% (active) | 16.7% | 5.21% (active) | 76.3% | 30.9% | 98.7% | 3.28% (active) | -62.4% (active) | 
7 | COc1ccc(/C=C\c2cc(OC)c(OC)c(OC)c2)cc1OCC(=O)Nc1nc2ccc(F)cc2s1 | 12.5% | 13.8% | 48.3% | 29.2% | 92.4% | 51.1% | 61.2% | 17% | 48.2% | 33.8%
8 | CCOc1ccc(/C=C/[N+](=O)[O-])cc1 | 118% | 67.5% | -36.4% (active) | 101% | 89.8% | 87.9% | 111% | 86.5% | 86.3% | 
9 | COC(=O)CCc1c[nH]c2ccc(N(CCCl)CCCl)cc12 | 23.1% | 12.7% | 86.3% | 56.1% | 80.3% | 79.7% | 66.4% | 65.6% | 80.3% | 
10 | CC(=O)OC1CCC2(C)C(CCC3C2CC(=O)C2(C)C3CC(Sc3ccc(N(CCCl)CCCl)cc3)C2C(C)=O)C1 (configuration not stated) | 77.3% | 51.5% | 49% | 84.1% | 95.6% | 84.4% | 113% | 116% | 99.6% | 110%
11 | CC(C)[C@@H]1NC(=O)[C@]2(C)CSC(=N2)c2csc(n2)CNC(=O)C[C@@H](/C=C/CCS)OC1=O | 7.47% (active) | 12% | -15.4% (active) | -11.9% (active) | 25% | 27.7% | -12.6% (active) | 0.877% (active) | -21.3% (active) | 7.81% (active)
12 | O=C([O][Hg][c]1ccccc1)c1ccccc1 | -27.5% (active) | -7.13% (active) | -36.7% (active) | -29% (active) | -82.3% (active) | -1.64% (active) | 64.9% | -64% (active) | -94.4% (active) | 12.9%
13 | CC1(C)[C@H](O)[C@H](F)C[C@@]2(C)Oc3ccc(C(=O)Nc4ccc5c(c4)NC(=O)C54CCN(CCCCC#N)CC4)cc3C[C@H]12 | -19.5% (active) | 10.4% | -12.6% (active) | 62.5% | 62.9% | 64.9% | 17.7% | 63.2% | 61.3% | -13.3% (active)
14 | Cc1cc(N(CCCl)CCCl)ccc1C=Nc1ccc(-c2csc(Cc3ccccc3)n2)cc1 | 27.2% | 27.2% | 58.5% | 65% | 54.4% | 64% | 56% | 61.7% | 75.2% | 106%
15 | COC(=O)[C@@H](C)C[C@H](Cc1ccccc1)NC(=O)c1csc([C@@H](C[C@H](C(C)C)N(C)C(=O)[C@H](C)NC(=O)[C@H]2CCCCN2C)OC(C)=O)n1 | 33.2% | 15.8% | 15.7% | 26.4% | 63.7% | 60.3% | 47.2% | 47% | -0.67% (active) | 6.45% (active)
16 | C/C(=C\c1ccn(-c2ccc(N)c(F)c2)n1)[C@@H]1C[C@@H]2O[C@]2(C)CCC[C@H](C)[C@H](O)[C@@H](C)C(=O)C(C)(C)[C@@H](O)CC(=O)O1 | 6.16% (active) | 9.07% (active) | 8.95% (active) | 24.7% | 19.4% | 52.2% | 50.7% | 34% | 2.8% (active) | 2.63% (active)
17 | CCCCCCCCC(CO)NCCc1ccccc1 (configuration not stated) | 60.5% | 76.7% | 80.4% | 81.1% | 101% | 108% | 102% | 105% | 107% | 106%
18 | C/C=C(\C)C(=O)O[C@@H]1C(O)[C@H]2OC(COC(=O)CCC(=O)CCCCCC[C@H](CCCCC)O[C@@H]3OC(C)[C@H](OC(C)=O)C(O)[C@H]3O2)[C@H]1OC(=O)/C=C/c1ccccc1 (some centres not stated) | 37.7% | -7.08% (active) | 2.87% (active) | 24% | 49.2% | 18% | 12.1% | 27.3% | 15.4% | 28.7%
19 | CN[C@@]1(c2ccccc2Cl)CCCC[C@@H]1NCC1CCCO1 (some centres not stated) | 111% | 95.2% | 104% | 102% | 97.4% | 93.8% | 111% | 102% | 116% | 96.3%
20 | ClCCN(CCCl)c1nc(Cl)c(C2CC(c3ccccc3)=NN2c2cc(Cl)cc(Cl)c2)s1 (configuration not stated) | 101% | 112% | 108% | 100% | 102% | 96.9% | 105% | 101% | 103% | 102%
21 | CSc1nc(Cl)cc(N2CC2)n1 | 108% | 109% | 73.8% | 101% | 111% | 114% | 115% | 123% | 117% | 110%
22 | COc1ccc2c(c1)c(-c1nc(-c3c[nH]c4ncccc34)cs1)cn2CCN1CCOCC1 | 45.7% | 45.5% | 22.3% | 37.9% | 82.9% | 28% | 67.9% | 27.7% | 59% | 37.5%
23 | COC(=O)[C@@H](C)C[C@H](Cc1ccccc1)NC(=O)c1cccc([C@@H](C[C@H](C(C)C)N(C)C(=O)[C@@H](NC(=O)[C@H]2CCCCN2C)C(C)C)OC(C)=O)n1 | 11.5% | 8.11% (active) | 22.4% | 11.4% | 35.6% | 38.9% | 28.7% | 26.8% | -31.3% (active) | 26.3%
24 | CCCCCCCCCCCCCCCCCC1OC[C@@H](COC(=O)O[C@@H](C(=O)O[C@H]2C[C@@]3(O)[C@@H](OC(=O)c4ccccc4)[C@@H]4[C@]5(OC(C)=O)CO[C@@H]5C[C@H](O)[C@@]4(C)C(=O)[C@H](OC(C)=O)C(=C2C)C3(C)C)[C@@H](NC(=O)c2ccccc2)c2ccccc2)O1 (some centres not stated) | 58.7% | 47.8% | 15.2% | 64.8% | 53.9% | 80.8% | 57.9% | 50.4% | 29.2% | 57.3%
25 | COc1cc(/C=N/C2=C(C#N)C(c3ccco3)c3c(c4cc(C)ccc4oc3=O)O2)cc(OC)c1OC (configuration not stated) | 106% | 74.8% | 101% | 101% | 105% | 97.6% | 92.6% | 83.1% | 91.4% | 64.3%
26 | Fc1ccc2c(c1)c(-c1nc(-c3c[nH]c4ncccc34)cs1)cn2CCN1CCOCC1 | 35.4% | 39.7% | 29% | 33.5% | 89.8% | 44.7% | 87.2% | 21.5% | 59.5% | 53.8%
